Reference: PubChem BioAssay (Tox21)
Where “and” joins values, the source holds several entries; their conditions need not be identical. Equal values may be shown once. Results filed as inconclusive are left out. Where a call stands in place of a potency, no number is given. Some structures have more than one record in an assay (separate samples or runs), and their calls can disagree. Calls of active or inactive are those of the source. Unless noted, calls come from the whole dose curve; as a rule, active = well fitted curve in the direction sought with a large enough effect in the repeat runs; inconclusive = weak or mixed curves; inactive = no such curve, though single readings can be large; an effect the other way counts as inactive or inconclusive.

Columns and labels:
[1] = qHTS assay to identify small molecule agonists of the estrogen receptor alpha (ER-alpha) signaling pathway in the presence of an antagonist - cell viability counter screen (AID 1259386);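 note: cells exposed to compounds for 22 h at 37 °C before the viability read; nearly all actives have a fitted effect of over 30% in size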; note: potency is the fitted concentration of half-maximal effect
Outline: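 ICI-182,780 at 10.0nM final accompanies the compound titration (15 concentrations, 22hr, 37C) on VM7Luc4E2 cells. The CellTiter-Fluor fluorescence readout runs in the same wells as the luciferase assay.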

[2] = molecular target: Progesterone receptor (Homo sapiens) (UniProt P06401); experiment: qHTS assay to identify small molecule agonists of the progesterone receptor (PR) signaling pathway (AID 1346784; calls by dose curve; note: nearly all actives have a fitted effect of over 30% in size)
Outline: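 Compounds were tested for PR agonism in HEK 293T cells bearing a beta-lactamase gene under UAS control. Treatment lasted 16 hr at 37C; signal came from fluorescence of a FRET substrate.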

[3] = molecular target: Progesterone receptor (Homo sapiens) (UniProt P06401); experiment: qHTS assay to identify small molecule antagonists of the progesterone receptor (PR) signaling pathway (AID 1346795; active = well fitted inhibition curve with a large enough effect in the signal ratio in the repeat runs, not every such curve was filed as active; the % refers to the signal ratio)
Outline: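 In HEK293T cells bearing the PR-UAS-bla reporter, compound effects on promegestone-driven (1 nM) beta-lactamase expression are assessed after 16 hr using a fluorescent FRET substrate incubated 2 hr at room temperature.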

[4] = qHTS assay to identify small molecule antagonists of the progesterone receptor (PR) signaling pathway - cell viability counter screen (AID 1346798); note: nearly all actives have a fitted effect of over 50% in size; note: potency is the fitted concentration of half-maximal effect
Outline: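 Following a 4 hr attachment, PR-UAS-bla HEK293T cells in charcoal-stripped FBS medium were exposed to compounds with R5020 for 16 hr; CellTiter-Glo was added and luminescence read after 30 min at room temperature.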

[5] = qHTS assay to identify small molecule agonists of the progesterone receptor (PR) signaling pathway - cell viability counter screen (AID 1346799; calls by dose curve; note: nearly all actives have a fitted effect of over 45% in size; note: potency is the fitted concentration of half-maximal effect)
Outline: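 Here, 3,000 PR-UAS-bla HEK293T cells per well were treated with compounds for 16 hr after a 6 hr preincubation at 37C and 5% CO2; cell viability is the CellTiter-Glo luminescence signal.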

[6] = qHTS assay to identify small molecule antagonists of the TGF-beta/Smad signaling pathway - cell viability counter screen (AID 1346824); note: nearly all actives have a fitted effect of over 50% in size; note: potency is the fitted concentration of half-maximal effect
Outline: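 Cytotoxicity counter-screen run in the same wells as the beta-lactamase Smad reporter read: CellTiter-Glo luminescence after 30 min at room temperature. HEK 293T SBE-bla cells had 5 hr compound exposure at 37 C with TGF-beta1 (0.25 ng/mL stock).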

[7] = qHTS assay to identify small molecule agonists of the TGF-beta/Smad signaling pathway - cell viability counter screen (AID 1346829); note: nearly all actives have a fitted effect of over 45% in size; note: potency is the fitted concentration of half-maximal effect
Outline: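 Compound-treated SBE-bla HEK 293T cells (5 hr, 37 C) were assessed for viability with CellTiter-Glo in parallel with the reporter read.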

[8] = qHTS assay to identify small molecule agonists of the TGF-beta/Smad signaling pathway (AID 1346859; active = well fitted activation curve with a large enough effect in the signal ratio in the repeat runs, not every such curve was filed as active; the % refers to the signal ratio; note: series mostly up to about 77 µM)
Outline: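 Each well held 4,000 SBE-bla HEK 293T cells incubated overnight before compound addition; 5 hr later the cleavable FRET substrate went on for 2 hr at room temperature, and fluorescence was read at two emissions.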

[9] = molecular target: Thyrotropin-releasing hormone receptor (Homo sapiens) (UniProt P34981); experiment: qHTS assay to identify small molecule antagonists of the thyrotropin-releasing hormone receptor (TRHR) signaling pathway (AID 1346877; active = well fitted inhibition curve with a large enough effect in the repeat runs, not every such curve was filed as active; note: series mostly up to about 51 µM)
Outline: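 Screening used HEK293 cells engineered with TRHR, with a brief 5 min room-temperature compound exposure preceding addition of TRH to 1 nM. The read-out was kinetic calcium-dye fluorescence, concentration-response from 15 doses in triplicate.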

[10] = molecular target: Thyrotropin-releasing hormone receptor (Homo sapiens) (UniProt P34981); experiment: qHTS assay to identify small molecule agonists of the thyrotropin-releasing hormone receptor (TRHR) signaling pathway (AID 1346891; calls by dose curve; note: series mostly up to about 58 µM)
Outline: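 Screening of agonists relied on calcium signalling in HEK293 cells expressing human TRHR: dye loading 2 h at 37 °C preceded compound addition and a 3-min fluorescence time course.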

Chain of Thyrotropin-releasing hormone receptor (Homo sapiens) (P34981 whole entry, looked up): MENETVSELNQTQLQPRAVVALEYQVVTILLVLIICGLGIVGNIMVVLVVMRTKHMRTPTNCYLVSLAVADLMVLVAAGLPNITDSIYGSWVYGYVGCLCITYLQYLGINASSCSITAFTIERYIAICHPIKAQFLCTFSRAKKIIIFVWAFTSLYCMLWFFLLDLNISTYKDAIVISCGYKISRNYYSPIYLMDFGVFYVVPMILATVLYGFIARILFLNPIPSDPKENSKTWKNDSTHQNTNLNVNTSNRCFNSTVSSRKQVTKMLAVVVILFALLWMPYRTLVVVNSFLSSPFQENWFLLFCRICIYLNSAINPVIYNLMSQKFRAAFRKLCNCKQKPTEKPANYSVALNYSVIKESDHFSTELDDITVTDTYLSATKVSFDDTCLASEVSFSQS
Chain of Progesterone receptor (Homo sapiens) (P06401 whole entry, looked up): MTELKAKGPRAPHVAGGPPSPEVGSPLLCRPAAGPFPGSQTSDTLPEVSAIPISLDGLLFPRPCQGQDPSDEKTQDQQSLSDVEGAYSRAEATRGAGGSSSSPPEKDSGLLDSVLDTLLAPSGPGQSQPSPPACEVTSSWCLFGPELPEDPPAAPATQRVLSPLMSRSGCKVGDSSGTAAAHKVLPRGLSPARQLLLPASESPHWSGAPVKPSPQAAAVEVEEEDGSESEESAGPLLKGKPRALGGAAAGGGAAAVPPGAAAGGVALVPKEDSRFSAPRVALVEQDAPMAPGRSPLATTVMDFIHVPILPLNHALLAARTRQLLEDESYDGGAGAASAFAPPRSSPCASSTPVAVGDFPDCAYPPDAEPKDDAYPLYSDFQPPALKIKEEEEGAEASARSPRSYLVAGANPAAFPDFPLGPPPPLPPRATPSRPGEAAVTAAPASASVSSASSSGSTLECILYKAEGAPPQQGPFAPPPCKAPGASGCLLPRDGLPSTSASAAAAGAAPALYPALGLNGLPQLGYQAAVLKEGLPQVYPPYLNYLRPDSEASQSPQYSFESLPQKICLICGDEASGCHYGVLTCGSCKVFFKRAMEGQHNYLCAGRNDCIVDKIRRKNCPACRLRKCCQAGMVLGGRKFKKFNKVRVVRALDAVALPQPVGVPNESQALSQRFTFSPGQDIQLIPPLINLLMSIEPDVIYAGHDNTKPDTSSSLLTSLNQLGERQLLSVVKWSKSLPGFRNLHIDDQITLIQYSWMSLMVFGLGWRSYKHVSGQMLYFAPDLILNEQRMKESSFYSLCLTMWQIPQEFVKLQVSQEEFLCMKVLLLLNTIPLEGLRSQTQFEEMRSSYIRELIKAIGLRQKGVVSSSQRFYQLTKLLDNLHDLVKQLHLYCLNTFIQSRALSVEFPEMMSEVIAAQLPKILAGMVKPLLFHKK

Row | SMILES | Potency [1] | Potency [2] | Potency [3] | Potency [4] | Potency [5] | Potency [6] | Potency [7] | outcome [8] | Potency [9] | Potency [10]
1 | CCCCC(CC)C(=O)O (centres undefined) | inactive | inactive | inactive | inactive | inactive | inactive | inactive |  |  | 
2 | C=C(C)C(=O)OCC(C)O (centres undefined) | inactive | inactive | inactive | inactive | inactive | inactive | inactive | inactive |  | 
3 | NC(=O)c1cccnc1 | inactive | inactive | inactive | inactive | inactive | inactive | inactive |  |  | 
4 | Cn1c(=O)c2c(ncn2C)n(C)c1=O | 61.9 µM (active) and inactive | inactive | inactive | inactive | inactive | inactive | inactive | inactive |  | 
5 | COc1ccc2c(c1)c(CC(=O)O)c(C)n2C(=O)c1ccc(Cl)cc1 | inactive | inactive | inactive | inactive | inactive | inactive | inactive |  |  | 
6 | C[C@](N)(Cc1ccc(O)c(O)c1)C(=O)O | inactive and 54.3 µM (active) | inactive | inactive | inactive | inactive | inactive | inactive | inactive | inactive | inactive
7 | CN(N=O)C(=O)N[C@@H]1[C@@H](O)[C@H](O)[C@@H](CO)O[C@@H]1O | inactive | inactive | inactive | inactive | inactive | inactive | inactive | inactive | inactive | inactive
8 | Nc1ccc(S(N)(=O)=O)cc1 | inactive | inactive | inactive | inactive | inactive | inactive | inactive |  | inactive | inactive
9 | Nc1c2c(nc3ccccc13)CCCC2 | inactive | inactive | inactive | inactive | inactive | inactive | inactive |  | inactive | inactive
10 | CCCCCCCC(=O)OCC(COC(=O)CCCCCCC)OC(=O)CCCCCCC | inactive | inactive | inactive | inactive | inactive | inactive | inactive |  | inactive | inactive
11 | CC(C)NCC(O)c1ccc(O)c(O)c1 (centres undefined) | 54.5 µM (active) | inactive | inactive | inactive | inactive | inactive | inactive | inactive | inactive | inactive
12 | C=CCc1ccc(O)c(OC)c1 | inactive | inactive | inactive | inactive | inactive | inactive | inactive |  | inactive | inactive
13 | Cc1ncc([N+](=O)[O-])n1CCO | inactive | inactive | inactive | inactive | inactive | inactive | inactive |  | inactive | inactive
14 | CCCCCCCCCCCCCCCC[N+](C)(C)Cc1ccccc1 | inactive | inactive | inactive | 24.8 µM (active) | 10 µM (active) and 12.4 µM (active) and 6.68 µM (active) | 56.7 µM (active) and 49.8 µM (active) | 45 µM (active) and 39.6 µM (active) and 19 µM (active) |  | inactive | inactive
15 | CCOC(N)=O | inactive | inactive | inactive | inactive | inactive | inactive | inactive |  | inactive | inactive
16 | CCCc1cc(=O)[nH]c(=S)[nH]1 | inactive | inactive | inactive | inactive | inactive | inactive | inactive |  | inactive | inactive
17 | OC[C@H]1O[C@H](O[C@]2(CCl)O[C@H](CCl)[C@@H](O)[C@@H]2O)[C@H](O)[C@@H](O)[C@H]1Cl | inactive | inactive | inactive | inactive | inactive | inactive | inactive |  | inactive | inactive
18 | CS(=O)(=O)OCCCCOS(C)(=O)=O | inactive | inactive | inactive | inactive | inactive | inactive | inactive |  | inactive | inactive
19 | F[B-](F)(F)F | inactive | inactive | inactive | inactive | inactive | inactive | inactive |  | inactive | inactive
20 | CCCCC1(COC(=O)CCC(=O)O)C(=O)N(c2ccccc2)N(c2ccccc2)C1=O | inactive | inactive | inactive | inactive | inactive | inactive | inactive |  | inactive | inactive
21 | NS(=O)(=O)c1cc2c(cc1Cl)NCNS2(=O)=O | inactive | inactive | inactive | inactive | inactive | inactive | inactive |  | inactive | inactive
22 | Cc1cccc(C)c1 | inactive | inactive | inactive | inactive | inactive | inactive | inactive | inactive | inactive | inactive
